Drawing on publication PMC9838217, “Structure of SALL4 zinc finger domain reveals link between AT-rich DNA binding and Okihiro syndrome”, this text covers binding signal for 42 sequences.

Substitutions are numbered along the chain they refer to.

Common to all, as to experiment: HT-SELEX; high values mean tight binding
Details in all cases: protein: recombinant; vector His6-GST; dsDNA, one strand shown

The target of one test is T1, SALL4 ZFC4 WT (HT-SELEX) (Mus musculus, UniProt Q8BX22 870-940).
T1 sequence: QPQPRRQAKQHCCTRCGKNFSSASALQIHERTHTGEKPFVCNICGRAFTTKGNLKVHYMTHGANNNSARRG
Put shortly: (§1)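 Library DNA (1.5 µg in cycle one, 200 ng in later cycles) was incubated with 1 µg of purified recombinant mouse SALL4 zinc finger cluster 4, residues 870–940, in 100 µl buffer (10 mM Tris–HCl pH 7.5, 50 mM NaCl, poly(dI-dC), DTT) at room temperature for 10 min. Up to 6 rounds of Ni2+ bead capture, washing, PCR amplification and reselection were run in triplicate. Reads from MiSeq sequencing were scanned for 6-mers. For each canonical k-mer, binding signal is its read fraction as fold change versus the original random library.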

Test [1] has as its target T2, SALL4 ZFC4 R900W (HT-SELEX) (Mus musculus, UniProt Q8BX22 870-940, R900W).
T2 sequence: T1 sequence with R31W
The essentials: as §1

Test [2] concerns the target T3, SALL4 ZFC4 G921D (HT-SELEX) (Mus musculus, UniProt Q8BX22 870-940, G921D).
T3 sequence: T1 sequence with G52D
The essentials:
as §1

Consider ACTCCG, for which the binding signal with SALL4 ZFC4 WT (HT-SELEX) turned out to be 0.4 ± 0.00858 fold-change vs cycle 0; in test [1] it was 0.466 ± 0.0288 fold-change vs cycle 0; in test [2] it was 0.594 ± 0.0678 fold-change vs cycle 0.
As for ATCCAC, the binding signal with SALL4 ZFC4 WT (HT-SELEX) came to 0.828 ± 0.0223 fold-change vs cycle 0; in test [1] it was 0.953 ± 0.0135 fold-change vs cycle 0; in test [2] it was 0.986 ± 0.0515 fold-change vs cycle 0.
On to CTTCCC, for which the binding signal in the test with SALL4 ZFC4 WT (HT-SELEX) turned out to be 0.499 ± 0.032 fold-change vs cycle 0; in test [1], 0.599 ± 0.0427 fold-change vs cycle 0; in test [2], 0.656 ± 0.0665 fold-change vs cycle 0.
With GCTGTA, the results for the binding signal (with SALL4 ZFC4 WT (HT-SELEX); in test [1]; in test [2]) were 0.574 ± 0.0425 fold-change vs cycle 0, 0.653 ± 0.0229 fold-change vs cycle 0 and 0.75 ± 0.0402 fold-change vs cycle 0, respectively.
Regarding TATCCA, the binding signal turned out to be 1.41 ± 0.0597 fold-change vs cycle 0 with SALL4 ZFC4 WT (HT-SELEX), 1.44 ± 0.0638 fold-change vs cycle 0 in test [1] and 1.34 ± 0.0962 fold-change vs cycle 0 in test [2].
As to CTGCTC, the values for the binding signal (with SALL4 ZFC4 WT (HT-SELEX); in test [1]; in test [2]) were 0.36 ± 0.0162 fold-change vs cycle 0, 0.436 ± 0.00828 fold-change vs cycle 0 and 0.567 ± 0.028 fold-change vs cycle 0, respectively.
On to ATTGAA, for which the binding signal with SALL4 ZFC4 WT (HT-SELEX) was 2.11 ± 0.107 fold-change vs cycle 0; in test [1] it was 2.06 ± 0.169 fold-change vs cycle 0; in test [2], 1.86 ± 0.169 fold-change vs cycle 0.
As to ATGTCG, the binding signal worked out at 0.521 ± 0.0491 fold-change vs cycle 0 in the test with SALL4 ZFC4 WT (HT-SELEX), 0.603 ± 0.00997 fold-change vs cycle 0 in test [1] and 0.73 ± 0.0508 fold-change vs cycle 0 in test [2].
As to CAGACA, the binding signal with SALL4 ZFC4 WT (HT-SELEX) stood at 0.66 ± 0.0364 fold-change vs cycle 0; in test [1] it was 0.798 ± 0.012 fold-change vs cycle 0; in test [2], 0.862 ± 0.0574 fold-change vs cycle 0.
As to ATGTGG, the binding signal with SALL4 ZFC4 WT (HT-SELEX) is 0.714 ± 0.021 fold-change vs cycle 0; in test [1] it was 0.787 ± 0.0136 fold-change vs cycle 0; in test [2], 0.851 ± 0.0464 fold-change vs cycle 0.
Take ACGATC: the binding signal with SALL4 ZFC4 WT (HT-SELEX) turned out to be 0.662 ± 0.038 fold-change vs cycle 0; in test [1], 0.773 ± 0.0211 fold-change vs cycle 0; in test [2], 0.907 ± 0.0183 fold-change vs cycle 0.
For the sequence ACTTAC, the results for the binding signal (with SALL4 ZFC4 WT (HT-SELEX); in test [1]; in test [2]) were 1.44 ± 0.0822 fold-change vs cycle 0, 1.6 ± 0.106 fold-change vs cycle 0 and 1.47 ± 0.146 fold-change vs cycle 0, respectively.
The like results for TAAAAA were, in that order, 3.23 ± 0.33 fold-change vs cycle 0, 2.2 ± 0.213 fold-change vs cycle 0 and 1.92 ± 0.229 fold-change vs cycle 0.
With ACGGAG, the binding signal with SALL4 ZFC4 WT (HT-SELEX) was 0.414 ± 0.0316 fold-change vs cycle 0; in test [1] it was 0.522 ± 0.0321 fold-change vs cycle 0; in test [2] it was 0.609 ± 0.0699 fold-change vs cycle 0.
Consider AACGTG, for which the binding signal was 0.697 ± 0.0529 fold-change vs cycle 0 with SALL4 ZFC4 WT (HT-SELEX), 0.827 ± 0.0416 fold-change vs cycle 0 in test [1] and 0.87 ± 0.0436 fold-change vs cycle 0 in test [2].
Regarding CCCAAG, the binding signal in the test with SALL4 ZFC4 WT (HT-SELEX) came out at 0.456 ± 0.0184 fold-change vs cycle 0; in test [1], 0.532 ± 0.00725 fold-change vs cycle 0; in test [2], 0.619 ± 0.0423 fold-change vs cycle 0.
For GTTTAA, the binding signal amounted to 1.69 ± 0.0773 fold-change vs cycle 0 in the test with SALL4 ZFC4 WT (HT-SELEX), 1.79 ± 0.0911 fold-change vs cycle 0 in test [1] and 1.63 ± 0.153 fold-change vs cycle 0 in test [2].
As for CGTTAC, the binding signal amounted to 0.817 ± 0.0239 fold-change vs cycle 0 in the test with SALL4 ZFC4 WT (HT-SELEX), 0.932 ± 0.0341 fold-change vs cycle 0 in test [1] and 0.941 ± 0.0136 fold-change vs cycle 0 in test [2].
Regarding ATTTAC, the binding signal was determined as 1.95 ± 0.0871 fold-change vs cycle 0 in the test with SALL4 ZFC4 WT (HT-SELEX), 1.9 ± 0.0674 fold-change vs cycle 0 in test [1] and 1.69 ± 0.111 fold-change vs cycle 0 in test [2].
Turning to CAACTA, the results for the binding signal (in the test with SALL4 ZFC4 WT (HT-SELEX); in test [1]; in test [2]) were 1.19 ± 0.0469 fold-change vs cycle 0, 1.31 ± 0.0705 fold-change vs cycle 0 and 1.29 ± 0.0584 fold-change vs cycle 0, respectively.
For the sequence GGTGTA, the values for the binding signal (with SALL4 ZFC4 WT (HT-SELEX); in test [1]; in test [2]) were 0.751 ± 0.0241 fold-change vs cycle 0, 0.855 ± 0.0293 fold-change vs cycle 0 and 0.889 ± 0.0301 fold-change vs cycle 0, respectively.
On to ACGGTA, for which the binding signal was found to be 0.715 ± 0.031 fold-change vs cycle 0 in the test with SALL4 ZFC4 WT (HT-SELEX), 0.817 ± 0.0376 fold-change vs cycle 0 in test [1] and 0.852 ± 0.0147 fold-change vs cycle 0 in test [2].
Take CCTACA: the binding signal stood at 0.76 ± 0.0346 fold-change vs cycle 0 in the test with SALL4 ZFC4 WT (HT-SELEX), 0.876 ± 0.0282 fold-change vs cycle 0 in test [1] and 0.919 ± 0.0351 fold-change vs cycle 0 in test [2].
On to GAGCAA, for which the binding signal with SALL4 ZFC4 WT (HT-SELEX) was 0.613 ± 0.0271 fold-change vs cycle 0; in test [1] it was 0.69 ± 0.0379 fold-change vs cycle 0; in test [2], 0.797 ± 0.00723 fold-change vs cycle 0.
CACCAC: the binding signal was 0.402 ± 0.0296 fold-change vs cycle 0 in the test with SALL4 ZFC4 WT (HT-SELEX), 0.465 ± 0.0324 fold-change vs cycle 0 in test [1] and 0.587 ± 0.0576 fold-change vs cycle 0 in test [2].
As to CCAAAA, the binding signal amounted to 0.9105 ± 0.0059 fold-change vs cycle 0 with SALL4 ZFC4 WT (HT-SELEX), 0.953 ± 0.0119 fold-change vs cycle 0 in test [1] and 0.997 ± 0.0429 fold-change vs cycle 0 in test [2].
The like results for GAATGC were, in that order, 0.632 ± 0.0438 fold-change vs cycle 0, 0.728 ± 0.0366 fold-change vs cycle 0 and 0.816 ± 0.0183 fold-change vs cycle 0.
CTTAAA: the binding signal in the test with SALL4 ZFC4 WT (HT-SELEX) stood at 1.73 ± 0.0848 fold-change vs cycle 0; in test [1] it was 1.87 ± 0.112 fold-change vs cycle 0; in test [2], 1.65 ± 0.165 fold-change vs cycle 0.
For TACGAA, the binding signal in the test with SALL4 ZFC4 WT (HT-SELEX) came to 1.17 ± 0.0583 fold-change vs cycle 0; in test [1] it was 1.27 ± 0.067 fold-change vs cycle 0; in test [2], 1.22 ± 0.0855 fold-change vs cycle 0.
For AGCTAA, in that order: 1.15 ± 0.044 fold-change vs cycle 0, 1.26 ± 0.0399 fold-change vs cycle 0 and 1.27 ± 0.0601 fold-change vs cycle 0.
On to CACTGG, for which the binding signal with SALL4 ZFC4 WT (HT-SELEX) stood at 0.426 ± 0.00956 fold-change vs cycle 0; in test [1], 0.508 ± 0.0154 fold-change vs cycle 0; in test [2], 0.615 ± 0.0147 fold-change vs cycle 0.
For CAGCAG, in that order: 0.333 ± 0.0334 fold-change vs cycle 0, 0.387 ± 0.024 fold-change vs cycle 0 and 0.523 ± 0.0543 fold-change vs cycle 0.
For TAGCAA, in that order: 1.14 ± 0.0337 fold-change vs cycle 0, 1.17 ± 0.0822 fold-change vs cycle 0 and 1.21 ± 0.0899 fold-change vs cycle 0.
Consider AGAACG, for which the binding signal with SALL4 ZFC4 WT (HT-SELEX) was 0.692 ± 0.0289 fold-change vs cycle 0; in test [1], 0.817 ± 0.046 fold-change vs cycle 0; in test [2] it was 0.844 ± 0.0513 fold-change vs cycle 0.
On to CAGGTC, for which the binding signal with SALL4 ZFC4 WT (HT-SELEX) was 0.406 ± 0.041 fold-change vs cycle 0; in test [1], 0.487 ± 0.0258 fold-change vs cycle 0; in test [2] it was 0.603 ± 0.0536 fold-change vs cycle 0.
Turning to TCCCGA, the values for the binding signal (in the test with SALL4 ZFC4 WT (HT-SELEX); in test [1]; in test [2]) were 0.394 ± 0.0144 fold-change vs cycle 0, 0.445 ± 0.019 fold-change vs cycle 0 and 0.562 ± 0.0681 fold-change vs cycle 0, respectively.
ACCACG: the figures for the binding signal (with SALL4 ZFC4 WT (HT-SELEX); in test [1]; in test [2]) were 0.351 ± 0.0168 fold-change vs cycle 0, 0.428 ± 0.0163 fold-change vs cycle 0 and 0.523 ± 0.0453 fold-change vs cycle 0, respectively.
For CATGGG, in that order: 0.477 ± 0.0485 fold-change vs cycle 0, 0.543 ± 0.0349 fold-change vs cycle 0 and 0.645 ± 0.0616 fold-change vs cycle 0.
Take CATTAG: the binding signal was 1.317 ± 0.00537 fold-change vs cycle 0 in the test with SALL4 ZFC4 WT (HT-SELEX), 1.45 ± 0.0172 fold-change vs cycle 0 in test [1] and 1.39 ± 0.0502 fold-change vs cycle 0 in test [2].
For ACTCTA, in that order: 1.37 ± 0.0421 fold-change vs cycle 0, 1.48 ± 0.0703 fold-change vs cycle 0 and 1.43 ± 0.113 fold-change vs cycle 0.
On to CTCTGA, for which the results for the binding signal (in the test with SALL4 ZFC4 WT (HT-SELEX); in test [1]; in test [2]) were 0.812 ± 0.0446 fold-change vs cycle 0, 0.948 ± 0.0551 fold-change vs cycle 0 and 0.993 ± 0.0433 fold-change vs cycle 0, respectively.
For ATCATA, in that order: 2.91 ± 0.29 fold-change vs cycle 0, 2.08 ± 0.118 fold-change vs cycle 0 and 1.88 ± 0.177 fold-change vs cycle 0.
